Data on nine compounds can be found in PubChem BioAssay.

For orientation: inhibition means the change of the read-out against control, counted positive when it falls.

The source made the active and inactive calls.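 How the source made its calls, unless noted: active means visual image review flags a hit and inhibition of aggregation exceeds 20%; inconclusive means visual hit but inhibition at or below 20%; inactive means no hit on visual image review.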

Test [1] can be described thus: inhibitors of TNFa-induced NFkB p65 translocation, primary screen, imaging, HUVEC, MLSMR starter and 10KST1 sets (AID 438;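 active means inhibition above 20% together with a positive visual image hit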;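 further: compound added about 3h40 before a 20 min TNFalpha stimulation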;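 on inhibition: signal is the nuclear over cytoplasmic p65 intensity ratio per well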). The note with it: HUVEC TNFa-induced p65 nuclear translocation; cell count: measured here: nuclei count (cytotoxicity indicator), at 2.08 µM; inhibition: at 2 µM, stronger effect = higher value, 0% TNFa-plus-vehicle, 100% no-TNFa wells.
Test [2] in a line: reduction of polyQ htt aggregates in cells – imaging, exon1htt(103Q)mCFP cells, high-content imaging, primary screen (AID 483).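 Further: compound exposure lasted 3 days before fixation.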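 On nuclei count: percent of the per-plate median nuclei count of sample wells.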 The note with it: exon1htt(103Q)mCFP cell line, aggregate imaging, at 2 µM; inhibition of aggregation: stronger effect = higher value; nuclei count: measured here: cell count, toxicity.
Test [3] is described as follows: endothelial E-selectin expression blockers – imaging, HUVEC, immunofluorescence, MLSMR starter and 10KST1 sets, primary screen (AID 487;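 active means visually confirmed hit in the image check and inhibition above 20%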;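 on inhibition: signal is fraction of cell area covered by stained E-selectin grains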;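 on nuclei count: 100% = median nuclei count of all wells on the same plate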). Particulars: HUVEC TNFalpha-induced E-selectin immunofluorescence imaging, at 2 µM; inhibition: stronger effect = higher value; nuclei count: measured here: cell number, toxicity.
Test [4] concerns the target Voltage-gated potassium channel subunit beta-2 (Rattus norvegicus) (UniProt P62483). Briefly: inhibitors of rat Kvbeta2 reductase activity – biochemical, NADPH fluorescence, primary screen (AID 622;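 active means fluorescence slope higher than the sample average by over 3 SD, cut at about -0.22 in these data, passing the limit was not always enough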;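 further: slope of raw intensity against log time taken from 70 to 1610 s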). Particulars: recombinant KvBeta, 4-cyanobenzaldehyde reduction, at 10 µM, stronger effect = higher value.
Test [5] shares this target. The test can be described thus: enhancers of rat Kvbeta2 NADPH turnover – biochemical, NADPH fluorescence, primary screen (AID 623;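 active means NADPH fluorescence slope more negative than the mean of all samples by about 3 SD, 99.7% confidence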;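 further: fluorescence intensity change per second fitted from 20 to 320 s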). The note with it: Recombinant KvBeta, NADPH fluorescence decrease slope, 10 min; at 10 µM; stronger effect = lower value.
For test [6], the target named is Alpha-2C adrenergic receptor (Homo sapiens) (UniProt P18825). Briefly: compounds altering alpha2C-coupled GIRK flux – cell-based, HEK293 alpha2C/GIRK1/2, thallium flux, primary screen (AID 624;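 active means fluorescence slope after compound addition differing from the mean of all screened samples at 99.7% confidence, in either direction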;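 further: slope of fluorescence ratio to pre-addition baseline per second over 15 to 24 s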). Particulars: thallium flux BTC fluorescence, at 10 µM, actives lie on both sides.
Alpha-2C adrenergic receptor (Homo sapiens), sequence (P18825 whole entry, looked up): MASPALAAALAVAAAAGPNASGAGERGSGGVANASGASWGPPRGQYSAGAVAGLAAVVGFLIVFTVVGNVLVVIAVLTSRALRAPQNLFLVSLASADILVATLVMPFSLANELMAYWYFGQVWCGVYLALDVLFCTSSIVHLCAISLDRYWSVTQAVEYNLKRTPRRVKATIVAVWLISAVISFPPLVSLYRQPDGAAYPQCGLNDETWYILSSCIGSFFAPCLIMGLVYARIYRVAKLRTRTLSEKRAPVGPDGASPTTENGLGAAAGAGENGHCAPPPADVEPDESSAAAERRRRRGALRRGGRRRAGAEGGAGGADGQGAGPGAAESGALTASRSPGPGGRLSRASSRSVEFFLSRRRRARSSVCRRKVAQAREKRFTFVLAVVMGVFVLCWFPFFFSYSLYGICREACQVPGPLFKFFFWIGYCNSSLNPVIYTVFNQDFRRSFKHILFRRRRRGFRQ
A short description of test [7]: blockers of RIG-like receptor reporter activation – cell-based, Sendai virus stimulus, luciferase, 10K MLSCN set, TLR/RLR signaling modifier project, primary screen (AID 602276;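 active means inhibition at or above 50% at 10 µM; inactive means inhibition below 50%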;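 further: firefly luciferase from ISG56 promoter only with Renilla not read in this screen; 0% = Sendai virus plus DMSO and 100% = medium plus DMSO without virus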). Particulars: HEK293 RL24 IRF3 luciferase reporter, at 10 µM, stronger effect = higher value. Background: In a reporter assay the amount or activity of a reporter protein is the signal.
A short description of test [8]: TLR3 IRF3 reporter activation blockers – cell-based, poly I:C stimulus, luciferase, 10K MLSCN set, primary screen (AID 602277;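 active means inhibition of the reporter signal at or above 50%; inactive means inhibition below 50%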). The note with it: HEK293-TLR3 RL24 IRF3 luciferase reporter, at 10 µM, stronger effect = higher value.

Voltage-gated potassium channel subunit beta-2 (Rattus norvegicus), sequence (P62483 whole entry, looked up): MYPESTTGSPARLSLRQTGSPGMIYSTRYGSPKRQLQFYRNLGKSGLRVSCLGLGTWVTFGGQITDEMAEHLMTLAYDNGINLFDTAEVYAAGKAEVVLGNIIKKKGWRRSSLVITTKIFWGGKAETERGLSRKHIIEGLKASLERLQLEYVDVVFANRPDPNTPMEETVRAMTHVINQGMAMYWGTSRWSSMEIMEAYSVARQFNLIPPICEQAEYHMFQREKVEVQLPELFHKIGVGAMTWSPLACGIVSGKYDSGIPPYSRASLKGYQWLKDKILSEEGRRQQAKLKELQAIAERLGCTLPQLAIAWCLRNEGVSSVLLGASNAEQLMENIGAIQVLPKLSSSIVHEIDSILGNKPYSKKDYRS

In the case of `C(/CCc1ccccc1)=N\n1cnnc1`, the cell count in test [1] was determined as 312. Moreover, the inhibition is 18.4% (inactive) in test [1], 17.1% (inactive) in test [3], 5.76% (inactive) in test [7] and 0.464% (inactive) in test [8]. Moreover, the inhibition of aggregation in test [2] is -7% (inactive). For the same compound, the nuclei count came out at 109% in test [2] and 105% in test [3]. Besides, in test [4], the fluorescence slope was -0.628 (inactive). Also, in test [5], the NADPH fluorescence slope is -5.3e-05 (inactive). In addition, the slope in test [6] is 0.00355 (inactive).
Regarding `CN1CCN(c2nc(-c3ccncc3)nc3ccccc23)CC1`, in test [1], the cell count worked out at 324. Also, the inhibition in test [1] is -13.1% (inactive); in test [3], -133% (inactive); in test [7] it was 11.9% (inactive); in test [8], 15.9% (inactive). For the same compound, the inhibition of aggregation in test [2] is -19.7% (inactive). Also, the values for the nuclei count in test [2] and in test [3] were 51.3% and 120%, respectively. In test [4], the fluorescence slope is -0.41 (inactive). In test [5], the NADPH fluorescence slope was -3.7e-05 (inactive). In addition, the slope in test [6] was 0.00562 (inactive).
Turning to `CCC(C(=O)Nc1ncccn1)(C(F)(F)F)C(F)(F)F`, the cell count in test [1] came out at 218. Also, the inhibition in test [1] is 2% (inactive); in test [3], -2.6% (inactive); in test [7] it was -24.5% (inactive); in test [8], -0.327% (inactive). The inhibition of aggregation in test [2] was 25.4% (inactive). The nuclei count amounted to 93.4% in test [2] and 110% in test [3]. Further, in test [4], the fluorescence slope is -0.499 (inactive). Moreover, in test [5], the NADPH fluorescence slope was 5.3e-05 (inactive). Further, the slope in test [6] was 0.00586 (inactive).
As for `O=C(C1CCCO1)N1CCN(C(c2ccccc2)c2ccccc2)CC1` (centres undefined), the cell count in test [1] turned out to be 412. The inhibition in test [1] is 2.5% (inactive); in test [3], 32.4% (inactive); in test [7] it was 13.8% (inactive); in test [8], 27.4% (inactive). Besides, the inhibition of aggregation in test [2] is 10.8% (inactive). Further, the nuclei count in test [2] was 97.1%; in test [3], 117%. The fluorescence slope in test [4] is -0.403 (inactive). In addition, in test [5], the NADPH fluorescence slope is -2.6e-05 (inactive). The slope in test [6] is 0.00589 (inactive).
As to `O=C(c1cccc(C(=O)N2CCN(c3ccc(F)cc3)CC2)c1)N1CCN(c2ccc(F)cc2)CC1`, the cell count in test [1] amounted to 692. The inhibition in test [1] is 1.5% (inactive); in test [3], -6.5% (inactive); in test [7], -6.05% (inactive); in test [8] it was -5.26% (inactive). For the same compound, the inhibition of aggregation in test [2] is -21.7% (inactive). Also, the nuclei count in test [2] was determined as 68.1%; in test [3], 92.8%. In addition, the fluorescence slope in test [4] was -0.438 (inactive). Besides, the NADPH fluorescence slope in test [5] is -9.2e-05 (inactive). Moreover, the slope in test [6] is 0.006 (inactive).
On to `CCn1c(CNc2ccc(OC)cc2)nnc1SCC(=O)c1ccc(OC)cc1`, for which the cell count in test [1] was found to be 544. Moreover, the inhibition in test [1] was -16.9% (inactive); in test [3] it was -101% (inactive); in test [7], 10% (inactive); in test [8], 14.7% (inactive). Moreover, the inhibition of aggregation in test [2] was 1.8% (inactive). Besides, the nuclei count in test [2] is 100%; in test [3], 107%. Besides, the fluorescence slope in test [4] is -0.502 (inactive). For the same compound, in test [5], the NADPH fluorescence slope is 7.7e-06 (inactive). For the same compound, in test [6], the slope was 0.00516 (inactive).
For `CC(C)Sc1nc2c(c(=O)n1-c1ccc(F)cc1)SCC2`, the cell count in test [1] worked out at 384. Also, the inhibition is -5.2% (inactive) in test [1], -22% (inactive) in test [3], -15.9% (inactive) in test [7] and -9.58% (inactive) in test [8]. In addition, in test [2], the inhibition of aggregation is -10.1% (inactive). Besides, the values for the nuclei count in test [2] and in test [3] were 106% and 108%, respectively. For the same compound, the fluorescence slope in test [4] is -0.519 (inactive). In addition, the NADPH fluorescence slope in test [5] was -8.5e-05 (inactive). Further, in test [6], the slope is 0.00437 (inactive).
As for `COc1ccc(NC(=O)c2oc3ccccc3c2NC(=O)c2ccco2)cc1`, in test [1], the cell count came to 317. The inhibition in test [1] was -4.8% (inactive); in test [3], -4.1% (inactive); in test [7] it was -10.3% (inactive); in test [8], -48.1% (inactive). Further, in test [2], the inhibition of aggregation was 23.6% (inactive). Moreover, the nuclei count came to 95.9% in test [2] and 95.1% in test [3]. In addition, in test [4], the fluorescence slope is -0.411 (inactive). Besides, the NADPH fluorescence slope in test [5] was 2.7e-05 (inactive). In addition, the slope in test [6] was 0.00551 (inactive).
`O=C(O)Cn1cc(C(=O)c2ccco2)c2ccccc21`: the cell count in test [1] was 316. In addition, the inhibition in test [1] was 16.3% (inactive); in test [3], 30.1% (inactive); in test [7] it was 0.251% (inactive); in test [8], 8.5% (inactive). Besides, in test [2], the inhibition of aggregation was 3.6% (inactive). Besides, the nuclei count in test [2] was 108%; in test [3] it was 104%. The fluorescence slope in test [4] is -0.487 (inactive). Also, the NADPH fluorescence slope in test [5] is -1.2e-05 (inactive). Also, in test [6], the slope was 0.00668 (inactive).
